“And” between values parts separate entries of the source, which are not always exact repeats. Identical values can stand only once. The source holds several records for some structures; these can differ, active in one and inactive in another. The source made the active and inactive calls. The calls were made as follows: active = hit-call score of the fitted dose curve at least 0.9, where 1 is the maximum; inactive = score below 0.9.
Key:
[1] = read-out: Tissue plasminogen activator (tPA), PLAT (gene 5327); assay: BSK_BE3C_tPA: BioMAP Diversity Plus: BE3C Assay for Tissue plasminogen activator (tPA) Biomarker Activity (AID 2283041); details: primary human bronchial epithelial cells; actives raise or lower the signal
Outline: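 tPA measured by ELISA 24 h after dosing human primary bronchial epithelial cells (BE3C system). Changes in either direction were fitted against DMSO. Parallel cultures were stained with SRB to flag overt cytotoxicity.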

[2] = read-out: Interleukin-8 (IL8), CXCL8 (gene 3576); assay: BSK_CASM3C_IL8: BioMAP Diversity Plus: CASM3C Assay for Interleukin-8 (IL8) Biomarker Activity (AID 2283042); details: primary human coronary artery smooth muscle cells; actives raise or lower the signal;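 also: IL-8 protein level quantified by ELISA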
[3] = read-out: Human Leukocyte Antigen - DR isotype (HLADR), HLA-DRA (gene 3122); assay: BSK_CASM3C_HLADR: BioMAP Diversity Plus: CASM3C Assay for Human Leukocyte Antigen - DR isotype (HLADR) Biomarker Activity (AID 2283043); details: primary human coronary artery smooth muscle cells; actives raise or lower the signal;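 also: cell-surface HLA-DR protein level quantified by ELISA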
[4] = read-out: Macrophage colony-stimulating factor (MCSF), CSF1 (gene 1435); assay: BSK_CASM3C_MCSF: BioMAP Diversity Plus: CASM3C Assay for Macrophage colony-stimulating factor (MCSF) Biomarker Activity (AID 2283044); details: primary human coronary artery smooth muscle cells; actives raise or lower the signal;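 also: M-CSF protein amount quantified by ELISA after 24 h exposure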
[5] = read-out: Low-density lipoprotein receptor (LDLR), LDLR (gene 3949); assay: BSK_CASM3C_LDLR: BioMAP Diversity Plus: CASM3C Assay for Low-density lipoprotein receptor (LDLR) Biomarker Activity (AID 2283045); details: primary human coronary artery smooth muscle cells; actives raise or lower the signal;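 also: LDLR protein level on the cell surface quantified by ELISA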
[6] = read-out: Monocyte Chemoattractant Protein-1 (MCP1), CCL2 (gene 6347); assay: BSK_CASM3C_MCP1: BioMAP Diversity Plus: CASM3C Assay for Monocyte Chemoattractant Protein-1 (MCP1) Biomarker Activity (AID 2283046); details: primary human coronary artery smooth muscle cells; actives raise or lower the signal;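 also: MCP-1 level quantified by ELISA 24 h after dosing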
[7] = BSK_CASM3C_Proliferation: Cell Proliferation Assessment in the BioMAP Diversity Plus: CASM3C Assay (AID 2283047); details: primary human coronary artery smooth muscle cells;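 also: sulforhodamine B total protein stain as relative cell number at 560 nm; sub-confluent cells exposed 48 h before staining; fitted both ways against DMSO so gain or loss of cell number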
[8] = read-out: Monokine induced gamma interferon (MIG), CXCL9 (gene 4283); assay: BSK_CASM3C_MIG: BioMAP Diversity Plus: CASM3C Assay for Monokine induced gamma interferon (MIG) Biomarker Activity (AID 2283048); details: primary human coronary artery smooth muscle cells; actives raise or lower the signal;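 also: MIG protein level measured by ELISA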
[9] = read-out: serum amyloid A (SAA), SAA1 (gene 6288); assay: BSK_CASM3C_SAA: BioMAP Diversity Plus: CASM3C Assay for serum amyloid A (SAA) Biomarker Activity (AID 2283049); details: primary human coronary artery smooth muscle cells; actives raise or lower the signal;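 also: SAA protein level quantified by ELISA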
[10] = BSK_CASM3C_SRB: Viability Assessment in the BioMAP Diversity Plus: CASM3C Assay (AID 2283050); details: primary human coronary artery smooth muscle cells;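 also: cells exposed to compound for 24 h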
[11] = read-out: Thrombomodulin, THBD (gene 7056); assay: BSK_CASM3C_Thrombomodulin: BioMAP Diversity Plus: CASM3C Assay for Thrombomodulin Biomarker Activity (AID 2283051); details: primary human coronary artery smooth muscle cells; actives raise or lower the signal;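 also: thrombomodulin protein level measured by ELISA 24 h after dosing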
[12] = read-out: Tissue Factor, F3 (gene 2152); assay: BSK_CASM3C_TissueFactor: BioMAP Diversity Plus: CASM3C Assay for Tissue Factor Biomarker Activity (AID 2283052); details: primary human coronary artery smooth muscle cells; actives raise or lower the signal;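 also: cell surface tissue factor protein level read by ELISA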
[13] = read-out: Interferon-gamma inducible Protein 10 (IP10), CXCL10 (gene 3627); assay: BSK_hDFCGF_IP10: BioMAP Diversity Plus: hDFCGF Assay for Interferon-gamma inducible Protein 10 (IP10) Biomarker Activity (AID 2283053); details: primary human foreskin fibroblasts; actives raise or lower the signal
Outline: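 ELISA quantification of IP-10 after a 24 h chemical exposure of human dermal foreskin fibroblast primary cultures. Both increases and decreases versus DMSO fitted.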

[14] = read-out: Urokinase-type plasminogen activator receptor (uPAR), PLAUR (gene 5329); assay: BSK_CASM3C_uPAR: BioMAP Diversity Plus: CASM3C Assay for Urokinase-type plasminogen activator receptor (uPAR) Biomarker Activity (AID 2283054); details: primary human coronary artery smooth muscle cells; actives raise or lower the signal;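 also: cell-surface uPAR protein level quantified by ELISA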
[15] = read-out: Vascular cell adhesion molecule 1 (VCAM1), VCAM1 (gene 7412); assay: BSK_CASM3C_VCAM1: BioMAP Diversity Plus: CASM3C Assay for Vascular cell adhesion molecule 1 (VCAM1) Biomarker Activity (AID 2283055); details: primary human coronary artery smooth muscle cells; actives raise or lower the signal;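 also: VCAM-1 protein level quantified by ELISA on the cells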
[16] = read-out: Collagen III, COL3A1 (gene 1281); assay: BSK_hDFCGF_CollagenIII: BioMAP Diversity Plus: hDFCGF Assay for Collagen III Biomarker Activity (AID 2283056); details: primary human foreskin fibroblasts; actives raise or lower the signal
Outline: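 Human foreskin fibroblast primary cultures sampled 24 h after dosing; Collagen III quantified by ELISA. Signal fitted bidirectionally against DMSO baseline.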

[17] = read-out: Epidermal growth factor receptor (EGFR), EGFR (gene 1956); assay: BSK_hDFCGF_EGFR: BioMAP Diversity Plus: hDFCGF Assay for Epidermal growth factor receptor (EGFR) Biomarker Activity (AID 2283057); details: primary human foreskin fibroblasts; actives raise or lower the signal
Outline: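 EGFR levels by ELISA in human dermal fibroblast cultures, 24 h post-treatment, fitted bidirectionally versus DMSO. Parallel wells stained with sulforhodamine B to detect overt cytotoxicity.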

[18] = read-out: Interleukin-8 (IL8), CXCL8 (gene 3576); assay: BSK_hDFCGF_IL8: BioMAP Diversity Plus: hDFCGF Assay for Interleukin-8 (IL8) Biomarker Activity (AID 2283058); details: primary human foreskin fibroblasts; actives raise or lower the signal
Outline: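 Primary human foreskin fibroblasts (hDFCGF system) dosed with chemical; IL-8 measured by ELISA 24 hours later. Bidirectional curve fitting relative to DMSO baseline; cytotoxicity tracked in parallel cultures by SRB total protein staining.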

[19] = BSK_hDFCGF_Proliferation: Cell Proliferation Assessment in the BioMAP Diversity Plus: hDFCGF Assay (AID 2283059); details: primary human foreskin fibroblasts;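 also: curves fitted for both rise and fall of signal versus DMSO baseline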
Outline: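 This proliferation readout used SRB total-protein staining of human foreskin fibroblasts […], normalized to DMSO with bidirectional curve fitting.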

[20] = read-out: Macrophage colony-stimulating factor (MCSF), CSF1 (gene 1435); assay: BSK_hDFCGF_MCSF: BioMAP Diversity Plus: hDFCGF Assay for Macrophage colony-stimulating factor (MCSF) Biomarker Activity (AID 2283060); details: primary human foreskin fibroblasts; actives raise or lower the signal
Outline: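 Human foreskin fibroblast primary cultures; M-CSF measured by ELISA 24 hours after chemical dosing. Bidirectional fitting relative to DMSO, with overt cytotoxicity tracked by parallel SRB total-protein staining (0.1% SRB, 10% TCA fixation, 560 nm).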

Measured: AC50

CCOC(N)=O
inactive: all assays above

O=C1CN(N=Cc2ccc([N+](=O)[O-])o2)C(=O)N1
active: [19] 30.6 µM
inactive: all other assays above

OCc1c[nH]c2ccccc12
active: [11] 0.184 µM | [19] 23.8 µM
inactive: all other assays above

O=C(O)c1cccc(C(=O)O)c1
active: [12] 357 nM
inactive: all other assays above

CCc1cccc(CC)c1N
inactive: all assays above

Cc1ncc([C@@H](CCCCCCc2ccc3c(n2)NCCC3)CC(=O)O)cn1
active: [7] 3.97 µM | [14] 0.148 µM
inactive: all other assays above

OCC(CO)(CO)CO
inactive: all assays above

Cn1cc[nH]c1=S
inactive: all assays above

C[Si](C)(C)C(F)(F)C(F)(F)C(F)(F)F
inactive: all assays above

FC(F)=C(F)C(F)(F)C(F)(F)C(F)(F)C(F)(F)C(F)(F)C(F)(F)F
inactive: all assays above

CCOc1ccc2[nH]cc(C(=O)NCc3ccccc3)c(=O)c2n1
active: [17] 3.97 µM
inactive: all other assays above

Cc1cccc(O)c1C
inactive: all assays above

CCCCC(CC)C(=O)OCCOCCOCCOC(=O)C(CC)CCCC (stereo not given)
active: [11] 20 µM | [16] 20 µM | [19] 11 µM | [20] 10.7 µM
inactive: all other assays above

CCCCCCCCN(C)C
inactive: all assays above

CCCCCCCCCC
inactive: all assays above

S=P(N1CC1)(N1CC1)N1CC1
active: [7] 20.9 µM | [19] 18.2 µM
inactive: all other assays above

OCCC(F)(F)C(F)(F)C(F)(F)C(F)(F)F
inactive: all assays above

FC(F)(F)C(F)(F)C(F)(F)C(F)(F)C(F)(F)C(F)(F)I
active: [13] 30 µM | [16] 30 µM | [19] 50.7 µM
inactive: [1] | [2] | [3] | [4] | [5] | [6] | [7] | [8] | [9] | [10] | [11] | [12] | [13] | [14] | [15] | [16] | [17] | [18] | [19] | [20]

O=C(O)c1ccc2c(c1)nc(C(=O)NC1CCN(C3CC3)CC1)n2Cc1cc(-c2ccc(Cl)s2)on1
inactive: all assays above

OCc1ccccc1
inactive: all assays above

CC(C)CC(C)O (stereo not given)
inactive: all assays above

Cc1nc(-c2ccccn2)ncc1C(=O)Nn1cc(C)c2cc(F)ccc21
active: [7] 22.6 µM | [11] 20 µM
inactive: all other assays above

OC(O)(C(F)C(O)(O)C(F)(F)F)C(F)(F)F
active: [1] 24.6 µM and 20.5 µM | [8] 33.3 µM and 28.2 µM | [9] 49.1 µM | [12] 19 µM and 13.4 µM | [13] 19.6 µM | [19] 9.21 µM and 7.73 µM
inactive: [2] | [3] | [4] | [5] | [6] | [7] | [9] | [10] | [11] | [13] | [14] | [15] | [16] | [17] | [18] | [20]

NNC(=O)c1ccncc1
inactive: all assays above

COc1cc2c(c(OC)c1OC)-c1ccc(OC)c(=O)cc1[C@@H](NC(C)=O)CC2
active: [3] 0.43 µM | [7] 0.148 µM | [13] 4.08 µM | [15] 0.579 µM | [19] 1 µM
inactive: all other assays above
